Screening data deposited in PubChem by National Center for Advancing Translational Sciences (NCATS).
The entries come from a sample that favours hits as a whole.
KDM5B inhibitor: KDM5B demethylase inhibition; AID 1347165; KDM5B demethylase, FDH-coupled NADH fluorescence (FDH is formaldehyde dehydrogenase); actives 2.6% (n = 220,000); Potency, µM (series often up to 57.7 µM), actives largely listed as inhibitors; active = well fitted inhibition curve with a large enough effect; note: 0% is about no effect; nearly all actives have a fitted effect of over 70% in size
Target sequence (Q9UGL1 whole entry, looked up): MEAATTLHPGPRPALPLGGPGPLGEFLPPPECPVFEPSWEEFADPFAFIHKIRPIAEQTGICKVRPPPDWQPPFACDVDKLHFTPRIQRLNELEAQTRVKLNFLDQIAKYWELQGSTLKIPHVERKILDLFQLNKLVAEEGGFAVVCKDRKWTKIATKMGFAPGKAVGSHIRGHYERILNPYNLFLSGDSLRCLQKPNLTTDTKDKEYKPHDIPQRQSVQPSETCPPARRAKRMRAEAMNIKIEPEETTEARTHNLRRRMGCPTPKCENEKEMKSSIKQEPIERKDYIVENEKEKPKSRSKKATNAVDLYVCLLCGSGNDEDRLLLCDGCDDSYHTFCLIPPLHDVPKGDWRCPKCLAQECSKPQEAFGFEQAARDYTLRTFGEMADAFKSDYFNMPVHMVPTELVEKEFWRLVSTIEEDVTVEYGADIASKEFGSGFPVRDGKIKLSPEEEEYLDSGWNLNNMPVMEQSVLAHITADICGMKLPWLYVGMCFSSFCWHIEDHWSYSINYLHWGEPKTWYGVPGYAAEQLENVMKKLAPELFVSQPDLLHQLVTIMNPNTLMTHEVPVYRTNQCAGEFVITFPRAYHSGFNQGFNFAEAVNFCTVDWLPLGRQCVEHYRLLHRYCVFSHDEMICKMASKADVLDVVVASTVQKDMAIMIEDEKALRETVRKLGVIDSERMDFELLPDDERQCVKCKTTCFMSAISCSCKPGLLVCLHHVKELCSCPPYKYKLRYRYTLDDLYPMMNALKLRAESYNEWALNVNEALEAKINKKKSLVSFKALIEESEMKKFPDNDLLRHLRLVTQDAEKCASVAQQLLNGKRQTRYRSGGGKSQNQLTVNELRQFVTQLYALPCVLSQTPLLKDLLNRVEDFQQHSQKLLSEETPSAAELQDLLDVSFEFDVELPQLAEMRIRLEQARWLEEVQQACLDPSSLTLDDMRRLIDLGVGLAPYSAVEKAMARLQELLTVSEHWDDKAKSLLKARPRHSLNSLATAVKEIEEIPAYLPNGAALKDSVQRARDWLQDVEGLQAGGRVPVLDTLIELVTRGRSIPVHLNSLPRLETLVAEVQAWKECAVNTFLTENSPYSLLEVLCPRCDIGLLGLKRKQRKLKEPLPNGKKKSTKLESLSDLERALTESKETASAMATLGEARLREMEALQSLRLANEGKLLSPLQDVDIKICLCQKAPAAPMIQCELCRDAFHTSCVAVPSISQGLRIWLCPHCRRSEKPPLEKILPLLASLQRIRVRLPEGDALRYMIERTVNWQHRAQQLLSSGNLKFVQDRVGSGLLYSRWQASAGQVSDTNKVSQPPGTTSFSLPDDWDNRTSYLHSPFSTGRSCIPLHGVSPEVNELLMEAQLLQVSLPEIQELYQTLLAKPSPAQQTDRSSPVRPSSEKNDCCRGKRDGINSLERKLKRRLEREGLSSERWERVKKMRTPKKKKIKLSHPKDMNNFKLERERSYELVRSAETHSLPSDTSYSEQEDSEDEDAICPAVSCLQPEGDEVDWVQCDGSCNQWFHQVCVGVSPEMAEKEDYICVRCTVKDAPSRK
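Coupled FDH/NAD⁺ fluorescence readout. KDM5BΔAP 200 nM final; compound titration, 10 min RT preincubation; substrate mix 12.5 µM H3K4me3, 25 µM 2-OG, 50 µM Fe(II), 100 µM ascorbate, 0.25 mM NAD⁺, 0.25 U/mL FDH; ΔRFU over 30 min.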
The depositor's hits bear a star; i = inactive. Potency is the fitted concentration of half-maximal effect.

SMILES | KDM5B inhibitor
COCCN(CC(N)=O)S(=O)(=O)c1cc(F)ccc1C | i
CCOC(=O)c1cn(CC)nc1S(=O)(=O)N1CCOCC1 | i
CCN1CC2(CCN(C(=O)c3cnc4c(O)cccn4c3=O)CC2)OC1=O | 32µM*
CN(c1ccccc1)c1ccc2c(n1)CN(Cc1ccc(F)cc1)C(=O)CO2 | 32µM*
COc1ccc(C(=O)NCCc2ccccc2F)cc1OC1CCN(C(C)=O)CC1 | i
CCN(CC)C(CNS(=O)(=O)c1ccccc1)c1ccsc1 (configuration not stated) | i
COc1ccccc1NC(=O)/C(C#N)=C/c1coc2ccc(C)cc2c1=O | i
CCNC(=O)NC1=C(C#N)C(C)(C)Cc2ccccc21 | i
COCCn1c(-n2nc(C)c(C)c2C)nc2c1c(=O)n(CC(=O)C(C)(C)C)c(=O)n2C | i
COc1cncc([C@@H](NC2CSCCSC2)C2CC(O)C2)c1 (some centres not stated) | i
Cc1nc(Cl)c(Cl)[nH]1 | i
CCCCNC(=O)c1ccc2c(=O)n(Cc3ccc(OC)cc3)c(=O)[nH]c2c1 | i
c1ccc2oc(Oc3ccc(C4SCCS4)cc3)nc2c1 | i
COc1ccccc1CC(=O)C(C#N)C(=O)NCc1ccccc1 (configuration not stated) | i
CC1CCc2nc3sc4c(c3c(-c3ccc(Cl)cc3)c2C1)CCC4 (configuration not stated) | i
C=CCNC(=O)c1cccc(C(=O)OC)c1 | i
CN(C)c1ccc(CN2CCC3(C2)C(=NC2CCCC2)NC(=O)N3c2cc(F)cc(F)c2)cc1 (configuration not stated) | i
Cc1nn(C)cc1CN(C)Cc1cn(C)nc1-c1ccc(C2CCCCC2)cc1 | i
CCC(C)C(NC(=O)c1ccc(C(C)C)cc1)C(=O)O (configuration not stated) | i
CCc1ccc(Cn2nccc2NC(=O)C2CCN(S(=O)(=O)c3ccccc3)CC2)cc1 | i
CN(C)CCNC(=O)c1ccc2c(c1)C1(CCN(CC3CC3)C1)CN2Cc1ccccc1 (configuration not stated) | 35µM*
Cc1ccc(/C(COc2ccc3c(C)c(Cc4ccccc4)c(=O)oc3c2C)=N\O)cc1 | i
O=S(=O)(c1ccc(F)cc1)n1cc(Cl)cn1 | i
Cc1noc(-c2ccc3c(c2)OCO3)c1C(=O)NCc1ccccc1 | 28µM*
CCc1cnc(N2CCC(Oc3cnc4c(ccn4CCN[S+](C)(=O)[O-])c3)CC2)nc1 | 28µM*
SMILES | KDM5B inhibitor
COCCNC(=O)C[C@@H]1C[C@@H](C(C)C)[C@H](CNS(=O)(=O)c2ccccc2)C=C1C | i
Cc1ccc(-c2cn3c(n2)N(C(=O)c2cnccn2)CCC3)cc1 | i
COc1cccc(C(=O)N2C[C@@H](Oc3ccccc3)C[C@@H]2C(=O)N2CCOCC2)c1 | i
CC(C)c1nnc(NC(=O)C2CC(=O)N(c3n[nH]c4cccc(F)c34)C2)s1 (configuration not stated) | i
CC(=O)NC1(C(F)(F)F)C(=O)N(Cc2ccccc2)C(C)=C1C(=O)c1ccccc1 (configuration not stated) | i
COc1ccc(NC(=O)O[C@@H]2CO[C@H]3[C@@H]2OC[C@@H]3NS(=O)(=O)c2ccc3ccccc3c2)cc1 | i
CCc1nc2c(=O)n(CC(=O)NC(C)c3ccccc3)nc(C)c2s1 (configuration not stated) | i
CCCCNC(=O)C(C#N)c1nc2ccccc2nc1N1CCN(c2ccc(F)cc2)CC1 (configuration not stated) | i
CC(C)(C)c1ccccc1NC(=O)c1ccc2ccccc2n1 | i
O=C1Nc2ccc(-c3ccccc3F)cc2C(=O)N2C[C@@H](NS(=O)(=O)c3ccc(F)cc3)C[C@@H]12 | i
O=S(=O)(NC[C@H]1O[C@@H](CO)[C@@H](O)[C@H]1N1CCN(c2ncccn2)CC1)c1ccccc1 | i
Cn1cc(CN2C[C@@H]3C[C@H](C2)c2ccc(NC(=O)c4cccs4)c(=O)n2C3)c2ccccc21 | 25µM*
Cc1ccc(Cl)cc1N1CC(O)=C(c2nc3ccccc3[nH]2)C1=N | i
O/N=C/c1ccc(OCc2c(Cl)cccc2Cl)cc1 | i
COc1ccc(C)cc1NC(=O)COC(=O)c1ccccc1C | i
COc1nccnc1NC1CCNCC1 | 16µM*
O=C(CCc1cc2n(n1)CCCNC2)Nc1ccccc1CCc1ccccn1 | i
Fc1ccccc1-c1ccc(CNCc2ccccc2)o1 | i
Cc1noc(C)c1CN1CCc2nc(C(=O)Nc3cccc(C(F)(F)F)c3)oc2CC1 | 25µM*
COc1ccc(-c2ocnc2C(=O)Nc2ccc(C)cc2)cc1 | i
CNC(=O)c1ccc2c(c1)n(Cc1ccc(OC)cc1)c(=O)c1ccnn12 | i
CCN(CC)S(=O)(=O)N1CC=C(c2c(OC)cc(OC)cc2OC)CC1 | i
COC(=O)CNC(=O)c1nc(-c2ccc(Cl)cc2)c2ccccn12 | 20µM*
CCOC(=O)CCNC(=O)N1CCc2c(nc3cc(-c4ccccc4)[nH]n3c2=O)C1 | 28µM*
O=C(NCc1cccs1)c1cc2n(n1)CC(c1ccc(Cl)cc1)OC2 (configuration not stated) | i
SMILES | KDM5B inhibitor
O=C(Nc1ccc(Cl)cc1Cl)c1cnc2ccccc2n1 | i
O=C(NCCc1ccccn1)c1cccc(F)c1 | i
O=C(NCc1ccc2c(c1)OCO2)c1nc(-c2ccc(Cl)cc2Cl)c2ccccn12 | 20µM*
COc1ccc([C@H]2C[C@@H](O)[C@@H](O)[C@@H]2NCc2ccc(Cl)cc2)cc1 | i
O=C(C1CCCN(C2CCN(C3Cc4ccccc4C3)CC2)C1)N1CCCC1 (configuration not stated) | i
CCNc1c(NC(=O)c2ccc(C(C)(C)C)cc2)c(=O)oc2ccccc12 | i
COCCCN1C(=O)CC[C@H]2CN(Cc3cc(CC(C)C)n[nH]3)CC[C@H]21 | i
CC(=O)Nc1cccc(-c2nc(N3CCOCC3)cc3c2CN(Cc2cnn(C)c2)C3=O)c1 | 28µM*
C=CCS(=O)(=O)N1CCCC1C(=O)Nc1ccccc1-c1ccc(OC)cc1 (configuration not stated) | i
CCNc1nccc(N2CCC(CC(=O)N(CC)CC)CC2)n1 | i
COCCNC(=O)C1(C)CCc2cnc(Nc3cccc(OC)c3)nc21 (configuration not stated) | i
CN1CCN(S(=O)(=O)c2cc(Br)cc(C(=O)O)c2)CC1 | i
O[C@@H]1CC(CNC2CCC2)(COc2cccnc2)C[C@@H]1O (some centres not stated) | i
COc1ccccc1-c1nnc([C@H]2CCN(Cc3ncc[nH]3)C2)o1 | 40µM*
CCC1CCC(N(C)C(=O)c2ccc(OC(F)F)cc2)CC1 (configuration not stated) | i
O=C1NCCCCCCN(Cc2ccncc2)[C@@H]2CN(Cc3ccncc3F)CC[C@H]12 | 20µM*
CCC(CC)C(O)(C#Cc1ccccc1)c1ccccc1 (configuration not stated) | i
O=C(NCc1ccnc2[nH]ccc12)c1cccnc1 | i
O=C(NCCCc1ccccc1)c1ccc2nccn2c1 | 35µM*
COc1cccc(-c2cc3c(ccn3CC3CCN(C)CC3)c(N3CCOCC3)n2)c1 | i
Cn1cc(-c2nc(N3CCOCC3)cc3c2CN(CC2CC2)C3=O)cn1 | i
CCCc1noc(-c2cccn3c(CNC(=O)c4ccc(OCC)cc4)nnc23)n1 | i
Cc1nn(C(=O)CCCC(=O)N2CCC(Cc3nncn3C)CC2)c2ccccc12 | i
COc1ccccc1N1CCN(c2ncc3c(n2)CCCC3=O)CC1 | i
Cc1ccc(Nc2nc(-c3cc4cc([N+](=O)[O-])ccc4oc3=O)cs2)cc1 | i
O=C(Nc1c(-c2ccc(F)cc2)nc2ccccn12)c1ccc(F)cc1 | i
